Measurements: PubChem BioAssay (Tox21)
Records with an inconclusive call do not appear. Calls of active or inactive are those of the source. Unless noted, calls come from the whole dose curve; as a rule, active = well fitted curve in the direction sought with a large enough effect in the repeat runs; inconclusive = weak or mixed curves; inactive = no such curve, though single readings can be large; an effect the other way counts as inactive or inconclusive.

Columns and labels:
[1] = qHTS assay to identify small molecule agonists of the RXR signaling pathway - cell viability counter screen (AID 1159529); note: series mostly up to about 77 µM; nearly all actives have a fitted effect of over 50% in size
In short: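 CellTiter-Glo luminescence gave viability in the wells also read for beta-lactamase. Cells (RXR-alpha-UAS-bla HEK 293T, 2% charcoal-stripped FBS medium) had 5 hr plating, then 16 hr compound exposure at 37 C; tetraoctyl ammonium bromide served as positive control.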

[2] = qHTS assay to identify small molecule antagonists of the retinoid acid receptor (RAR) signaling pathway - cell viability counter screen (AID 1159551); note: nearly all actives have a fitted effect of over 35% in size
In short: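 Seed C3RL4 cells; next day add compound, then retinol to 1 uM final; incubate 6 h at 37 C; add CellTiter-Glo; read luminescence after 30 min at RT.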

[3] = qHTS assay to identify small molecule antagonists of the retinoic acid receptor (RAR) signaling pathway (AID 1159552; note: nearly all actives have a fitted effect of over 50% in size)
In short: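 Luminescent RARE reporter read-out in C3RL4 cells: 6 hr co-treatment at 37 C of test compounds with retinol at 1 uM final. Cells plated overnight beforehand; luciferase reagent incubated 30 min at room temperature before reading.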

[4] = qHTS assay to identify small molecule agonists of the retinoic acid receptor (RAR) signaling pathway (AID 1159553)
In short: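 Activation of retinol signaling was monitored via a RARE luciferase reporter in C3RL4 cells. After 6 hr compound treatment at 37 C, detection reagent was added for 30 min at room temperature before luminescence reading.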

[5] = qHTS assay to identify small molecule antagonists of the estrogen related receptor (ERR) signaling pathway from Tox21 library - cell viability counter screen (AID 1224834); note: nearly all actives have a fitted effect of over 30% in size
In short: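 CellTiter-Fluor fluorescence measured; ERR cells; 17.5 h compound incubation at 37 C; 30 min reagent step.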

[6] = biological target: Luciferin 4-monooxygenase (Photinus pyralis) (UniProt P08659); test: qHTS assay to identify small molecule inhibitors of firefly luciferase (AID 1224835); note: series mostly up to about 120 µM; nearly all actives have a fitted effect of over 25% in size
Sequence of Luciferin 4-monooxygenase (Photinus pyralis) (P08659 whole entry, looked up): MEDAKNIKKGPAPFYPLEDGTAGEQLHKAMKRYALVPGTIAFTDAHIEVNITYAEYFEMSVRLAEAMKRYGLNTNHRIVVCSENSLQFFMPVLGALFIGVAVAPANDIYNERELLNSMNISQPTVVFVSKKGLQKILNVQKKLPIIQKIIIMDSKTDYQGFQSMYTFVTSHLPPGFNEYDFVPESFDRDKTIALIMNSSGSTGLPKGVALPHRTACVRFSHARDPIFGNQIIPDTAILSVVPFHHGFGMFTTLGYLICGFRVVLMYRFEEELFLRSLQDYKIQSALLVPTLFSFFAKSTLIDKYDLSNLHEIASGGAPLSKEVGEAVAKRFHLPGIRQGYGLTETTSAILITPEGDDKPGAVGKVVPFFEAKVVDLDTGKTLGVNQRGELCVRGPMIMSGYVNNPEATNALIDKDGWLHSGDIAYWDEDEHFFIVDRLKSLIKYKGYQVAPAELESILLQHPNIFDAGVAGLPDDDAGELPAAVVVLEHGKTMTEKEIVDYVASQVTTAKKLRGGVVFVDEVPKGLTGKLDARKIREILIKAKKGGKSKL
In short: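 Biochemical qHTS: compounds run as interplate titrations against purified firefly enzyme, with D-luciferin and ATP each at its KM concentration. Light output recorded by CCD imaging.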

[7] = qHTS assay to identify small molecule agonists of the constitutive androstane receptor (CAR) signaling pathway - cell viability counter screen (AID 1224836); note: series mostly up to about 92 µM; nearly all actives have a fitted effect of over 45% in size
In short: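 Cell viability multiplexed with the CAR agonist screen: CellTiter-Fluor fluorescence after 23 hr at 37 C. HepG2-CYP2B6-hCAR cells got compounds at 15 concentrations with PK11195 at 0.75 uM final.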

[8] = biological target: Nuclear receptor subfamily 1 group I member 3 (Homo sapiens) (UniProt Q14994); test: qHTS assay to identify small molecule antagonists of the constitutive androstane receptor (CAR) signaling pathway (AID 1224838);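 note: HepG2 cells stably expressing hCAR with CYP2B6 luciferase reporter stimulated by CITCO; nearly all actives have a fitted effect of over 40% in size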
Sequence of Nuclear receptor subfamily 1 group I member 3 (Homo sapiens) (Q14994 whole entry, looked up): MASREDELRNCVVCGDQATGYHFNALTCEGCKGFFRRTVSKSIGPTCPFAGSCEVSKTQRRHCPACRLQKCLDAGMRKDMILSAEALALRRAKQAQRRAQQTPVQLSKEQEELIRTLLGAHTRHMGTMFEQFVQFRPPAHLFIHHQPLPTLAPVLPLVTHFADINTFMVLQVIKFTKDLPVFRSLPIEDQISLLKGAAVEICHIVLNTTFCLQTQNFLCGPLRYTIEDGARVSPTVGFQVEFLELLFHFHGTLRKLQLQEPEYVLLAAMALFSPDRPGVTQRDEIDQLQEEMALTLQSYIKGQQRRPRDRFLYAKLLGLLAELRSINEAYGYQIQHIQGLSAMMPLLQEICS
In short: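 Reporter luminescence was quantified after 24 h exposure of hCAR/CYP2B6-2.2kb double-stable HepG2 cells to compounds at 15 concentrations in the presence of 50 nM CITCO final.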

[9] = biological target: Nuclear receptor subfamily 1 group I member 3 (Homo sapiens) (UniProt Q14994); test: qHTS assay to identify small molecule agonists of the constitutive androstane receptor (CAR) signaling pathway (AID 1224839);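 note: HepG2 cells stably carrying human CAR and a CYP2B6 luciferase reporter; series mostly up to about 92 µM; nearly all actives have a fitted effect of over 15% in size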
In short: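 Luminescent ONE-Glo read-out after 24 hr, 37 C exposure of double-stable HepG2-CYP2B6-hCAR reporter cells to a 15-point compound series, in the presence of 0.75 uM PK11195 (final).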

[10] = qHTS assay to identify small molecule antagonists of the estrogen related receptor signaling pathway with the pleiotropic PPARgamma coactivator (PGC) from Tox21 10K library - cell viability counter screen (AID 1224840; active = well fitted cell-killing curve with a large enough effect in the repeat runs, not every such curve was filed as active; note: nearly all actives have a fitted effect of over 40% in size)
In short: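 Here the PGC/ERR cells serve as a cytotoxicity control: they are exposed to compounds for 17.5 hours at 37 C, and live-cell signal is quantified using CellTiter-Fluor fluorescence.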

[11] = qHTS assay to identify small molecule antagonists of the constitutive androstane receptor (CAR) signaling pathway - cell viability counter screen (AID 1224837); note: series mostly up to about 92 µM; nearly all actives have a fitted effect of over 45% in size
In short: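 Using CellTiter-Fluor, viability is scored in HepG2 cells stably carrying hCAR and a 2.2kb CYP2B6 reporter after 23 hr compound exposure across 15 concentrations, with CITCO present at 50 nM.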

[12] = qHTS assay to identify small molecule antagonists of the estrogen related receptor signaling pathway with the pleiotropic PPARgamma coactivator (PGC) from Tox21 10K library (AID 1224841; call rule not given here; note: series mostly up to about 92 µM; actives are mostly falling curves and most rising ones were filed inactive; nearly all actives have a fitted effect of over 50% in size)
In short: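 Each well held 2,000 PGC/ERR cells, pre-incubated six hours (37 C, 5% CO2). Test substances in DMSO were added by pin tool and left for 18 h at 37 C before luciferase detection by One-Glo.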

[13] = qHTS assay to identify small molecule agonists of the estrogen related receptor signaling pathway with the pleiotropic PPARgamma coactivator (PGC) from Tox21 10K library (AID 1224842); note: nearly all actives have a fitted effect of over 15% in size
In short: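 PGC/ERR reporter cell line, 2,000 cells per well, incubated 6 h at 37 C before 23 nL compound in DMSO was added. After 18 h at 37 C, One-Glo luminescence read following 30 min at room temperature.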

Measured: Potency

CC(C)(O)C(=O)O
not listed: [11] | [12] | [13]
inactive: all other assays above

Cc1ccc2c(Cl)cc(Cl)c(O)c2n1
not listed: [8] | [9] | [12] | [13]
inactive: all other assays above

CCCC(=O)OCc1ccccc1
not listed: [8] | [9]
inactive: all other assays above

Cc1cc(C)n(CO)n1
not listed: [8] | [9] | [11] | [12] | [13]
inactive: all other assays above

CC(=O)Nc1cccc(N)c1
not listed: [8] | [9] | [11]
inactive: all other assays above

CCC(C)C1N=C(C)C(C)S1 (stereo not given)
not listed: [8] | [9] | [13]
inactive: all other assays above

COC(=O)c1cc(Cl)ccc1[N+](=O)[O-]
not listed: [11] | [12] | [13]
inactive: all other assays above

O=C(O)CCc1nc2ccccc2[nH]1
not listed: [9] | [11] | [12] | [13]
inactive: all other assays above

CCc1ccc(C(=O)C(C)CN2CCCCC2)cc1 (stereo not given)
not listed: [11] | [12] | [13]
inactive: all other assays above

CC(C)(Cc1c[nH]c2ccccc12)NCC(O)COc1ccccc1C#N (stereo not given)
not listed: [5] | [8] | [9] | [12] | [13]
inactive: all other assays above

CCOC(OCC)OCC
not listed: [11] | [12] | [13]
inactive: all other assays above

NC(=O)c1cc[n+](CC2=C(C(=O)[O-])N3C(=O)[C@@H](NC(=O)Cc4cccs4)[C@H]3SC2)cc1
not listed: [11] | [12] | [13]
inactive: all other assays above

O=[N+]([O-])c1ccc(Cl)cc1Cl
not listed: [11] | [12] | [13]
inactive: all other assays above
